Laboratory results taken from PubChem BioAssay AID488835 (Broad Institute, 2010).
Screen size: about 1,400 compounds; about 140 (10%) were called active.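 Rule for the calls: active = Half-maximal inhibitory dose from the fit at or below ten times the top valid tested dose; inconclusive = Invalid fit, or flat curve showing 30 to 70% inhibition; inactive = the rest.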 The list is a sample of the results. Entries with a potency or affinity are not part of this list.

These compounds were tested against Lysine-specific demethylase 4C (Homo sapiens) (UniProt Q9H3R0) (assay: inhibition of JMJD2C H3K9me3 demethylation – biochemical, DELFIA europium, cherry-picked samples, dose response (AID 488835;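 note: signal is the H3K9me2 demethylation product detected by a dimethyl-specific antibody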)). Settings: GST-JMJD2C(1-420); series mostly up to 6 µM.
Sequence of Lysine-specific demethylase 4C (Homo sapiens) (Q9H3R0 1-420 limits assumed): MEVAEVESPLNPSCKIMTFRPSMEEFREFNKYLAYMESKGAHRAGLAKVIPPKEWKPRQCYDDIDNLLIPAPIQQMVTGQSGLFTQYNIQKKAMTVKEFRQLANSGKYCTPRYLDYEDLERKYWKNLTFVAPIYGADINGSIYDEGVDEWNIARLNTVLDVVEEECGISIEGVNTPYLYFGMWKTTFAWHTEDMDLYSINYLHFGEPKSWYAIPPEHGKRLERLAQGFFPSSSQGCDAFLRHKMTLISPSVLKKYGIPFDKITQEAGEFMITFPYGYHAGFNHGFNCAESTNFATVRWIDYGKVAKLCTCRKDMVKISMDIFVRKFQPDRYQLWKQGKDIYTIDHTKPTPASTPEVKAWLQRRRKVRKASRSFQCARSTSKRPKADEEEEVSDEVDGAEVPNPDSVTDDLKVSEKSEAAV

outcome, inactive:
COC(=O)c1cc(OC)c(OC)cc1NC(=O)Cn1nnc(-c2ccccc2Cl)n1
CC12CN3CC(C)(CN(C1)C3c1ccc3ccccc3c1O)C2=O (configuration not stated)
COc1ccc2c(C(=O)NCCCCO)c(-c3ccc(S(C)(=O)=O)cc3)sc2c1
C#CC[N+]1(CC#Cc2ccc(C#CC[N+]3(CC#C)CCOCC3)cc2)CCOCC1
CSc1nc(N2CCN(C)CC2)c2c(c1C#N)CC(C)(C)OC2
Cc1ccc(NC(=O)CSc2ncccn2)c([N+](=O)[O-])c1
C=CCN(C(=O)Nc1ccccc1)C1CC(=O)N(c2ccc(OC)cc2)C1=O (configuration not stated)
Nc1nnc(SC2CC(=O)N(c3ccccc3)C2=O)s1 (configuration not stated)
Cc1nnc2c(N3CCN(C(=O)c4ccco4)CC3)nc3ccccc3n12
Cc1c(C(=O)Nc2ccc3c(c2)OCO3)sc2ncn(CC(=O)N3CC(C)CC(C)C3)c(=O)c12 (configuration not stated)
O=C(Nc1nc2c(s1)C(=O)CCC2)c1ccccc1
CCCN1C(=O)c2ccc(C(=O)Nc3cc(C)ccc3O)cc2C1=O
C[C@H](CO)N1C[C@H](C)[C@@H](CN(C)S(=O)(=O)c2cn(C)cn2)Oc2ccc(NC(=O)C3CC3)cc2C1=O
C[C@H](CO)N1C[C@H](C)[C@H](CN(C)S(=O)(=O)c2ccccc2)Oc2c(NS(C)(=O)=O)cccc2C1=O
COC(=O)c1c(-c2cccs2)csc1NC(=O)CN1CCOCC1
O=C(NCCCN1CCOCC1)c1cccc(S(=O)(=O)N2CCc3ccccc3C2)c1
Cc1nc2ccccn2c1C(=O)NCCCN1CCOCC1
Cc1ccc(S(=O)(=O)N2CCOCC2)cc1NC(=O)COC(=O)c1cc(=O)[nH]c2ccccc12
Cc1c(C(=O)NCc2cccs2)oc2ccccc12
Cc1cc(NC(=O)COc2ncnc3sc(C)c(C)c23)no1
Cn1c(SCC(=O)Nc2cc(S(=O)(=O)N3CCOCC3)ccc2N2CCOCC2)nnc1-c1ccncc1
Cc1ccccc1C(=O)OCCCN=C1NS(=O)(=O)c2ccccc21
O=C(CCc1ccc(S(=O)(=O)NCc2ccccc2)cc1)NCc1ccc2c(c1)OCO2
Cc1noc(C)c1S(=O)(=O)N(C)C[C@H]1Oc2c(NC(=O)Nc3ccccc3)cccc2C(=O)N([C@H](C)CO)C[C@@H]1C
O=C(NN=C1CCCCCCCCCCC1)c1cccc(S(=O)(=O)N2CCOCC2)c1
O=C(CC1NC(=O)NC1=O)Nc1ccccc1 (configuration not stated)
Cc1nnnn1/C(=C\c1ccccc1)C(=O)OCC(=O)NC(C)(C)C
